Test in all cases: NCI-60 one-dose screen, 48 h (100 = growth as untreated, 0 = no growth, -100 = all killed)
What all share (settings): 10 µM unless noted

Assay [1] relates to SK-MEL-2 melanoma.
The subject of assay [2] is EKVX NSCLC.
Assay [3] deals with SN12C renal.
In assay [4] the test system is UO-31 renal.
Assay [5] has as its system TK-10 renal.
Assay [6] has as its system CAKI-1 renal.
Assay [7] has as its system A498 renal.
Assay [8] concerns CCRF-CEM leukemia.
Assay [9] deals with MOLT-4 leukemia.
Assay [10] has as its system ACHN renal.

The values below come from PubChem BioAssay (NCI).

“And” between values parts separate entries of the source, which are not always exact repeats. Equal values may be shown once. About 83,000 compounds went through this panel and 20% of them were active in at least one assay; those are over-represented in the sample as a whole.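 Results are percent growth after 48 hours of single-concentration exposure. 100 means growth as in untreated cells, lower positive values show inhibition; negative values down to -100 show cell death.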 The source made the active and inactive calls. Rule for the calls: active = growth percent below 10; inactive = the rest.

Consider `CCN(C)c1ccccc1`, for which the growth in [1] was 104% (inactive); in assay [2], 87.5% (inactive); in assay [3], 96.7% (inactive); in assay [4], 72.6% (inactive); in assay [5], 107% (inactive); in assay [6] it was 90.8% (inactive). The growth is 99.6% (inactive) in assay [7], 103% (inactive) in [8] and 88.2% (inactive) in [9].

As to `CCN(CC)C(=S)SCCO`, the growth in assay [1] was 105% (inactive); in [2], 106% (inactive); in assay [3] it was 105% (inactive); in [5], 86% (inactive); in assay [10], 111% (inactive); in assay [6], 107% (inactive). The results for the growth in assay [7], in assay [8] and in assay [9] were 75.6% (inactive), 100% (inactive) and 96.6% (inactive), respectively.

Consider `CC(=O)/C(N=Nc1ccc(S(=O)(=O)c2ccc(N=N/C(C(C)=O)=C(/C)O)cc2)cc1)=C(\C)O`, for which the growth is 117% (inactive) in assay [1]; 116% (inactive) in assay [2]; 110% (inactive) in assay [3]; 83.5% (inactive) in assay [4]; 108% (inactive) in assay [5]; 100% (inactive) in [6]. Also, the growth was 100% (inactive) in assay [7], 85.9% (inactive) in assay [8] and 100% (inactive) in [9].

For `O=[N+]([O-])c1ccc(NC2CCCCC2)nc1`, the growth in assay [1] was 104% (inactive) and 107% (inactive); in [2], 101% (inactive) and 106% (inactive); in assay [3] it was 104% (inactive) and 108% (inactive); in [4], 90% (inactive) and 76.3% (inactive); in [5] it was 103% (inactive) and 101% (inactive); in assay [7], 102% (inactive). The growth in assay [8] is 103% (inactive) and 96.3% (inactive); in [9], 95.2% (inactive) and 106% (inactive).

In the case of `COc1cc(Cl)ccc1C`, the growth is 30.3% (inactive) in assay [1]; 109% (inactive) in assay [2]; 72.7% (inactive) in assay [3]; 67.1% (inactive) in assay [4]; 90.5% (inactive) in [5]; 54.7% (inactive) in assay [6]. Also, the growth was 110% (inactive) in [7], 91.9% (inactive) in assay [8] and 81.7% (inactive) in assay [9].

On to `Nc1ccccc1SC1CC(=O)N(c2ccc(I)cc2)C1=O` (centres undefined), for which the growth in assay [1] was 86.9% (inactive); in assay [2] it was 90.6% (inactive); in assay [3] it was 91.8% (inactive); in assay [5], 106% (inactive); in assay [6] it was 81.7% (inactive); in assay [7], 108% (inactive). The growth in assay [8] is 89.7% (inactive); in assay [9] it was 81.5% (inactive).

In the case of `CCCCCCC(C)CC1=C(O)c2ccccc2C(=O)C1=O` (centres undefined), the growth was 68.9% (inactive) in assay [1]; 62% (inactive) in [2]; 46.6% (inactive) in assay [3]; 42.7% (inactive) in assay [4]; 60.5% (inactive) in [5]; 39.7% (inactive) in [6]. Moreover, the growth in assay [7] is 54.3% (inactive); in [8], 33.3% (inactive); in [9] it was 26.6% (inactive).

As to `COc1cc2c(cc1O)C(=O)CCCC2`, the growth in [1] was 98% (inactive); in assay [2] it was 81.6% (inactive); in assay [3] it was 111% (inactive); in assay [5], 110% (inactive); in assay [10] it was 96.9% (inactive); in [6] it was 73.3% (inactive). In addition, the growth is 116% (inactive) in assay [7], 97.7% (inactive) in assay [8] and 83.9% (inactive) in assay [9].

Regarding `COc1ccccc1OCC(O)CO` (centres undefined), the growth is 98.3% (inactive) and 110% (inactive) in assay [1]; 102% (inactive) and 83.5% (inactive) in assay [2]; 95.2% (inactive) and 103% (inactive) in [3]; 87.6% (inactive) and 96.4% (inactive) in [4]; 98% (inactive) in [5]; 90.8% (inactive) in assay [6]. The growth is 98% (inactive) and 87.8% (inactive) in assay [7]; 98.5% (inactive) and 97.1% (inactive) in assay [8]; 144% (inactive) and 121% (inactive) in assay [9].

In the case of `CC(NC(=O)CCl)c1ccccc1` (centres undefined), the growth in assay [1] is 104% (inactive); in assay [2] it was 99% (inactive); in assay [3] it was 110% (inactive); in assay [4], 98.8% (inactive); in [5], 98.8% (inactive); in assay [7] it was 83.9% (inactive). Moreover, the growth is 105% (inactive) in assay [8] and 101% (inactive) in [9].

On to `CCOC(=O)c1ccc(C(=N)N)cc1`, for which the growth in assay [1] is 113% (inactive); in assay [2], 103% (inactive); in assay [3], 117% (inactive); in [5] it was 105% (inactive); in assay [10] it was 126% (inactive); in assay [6] it was 97.6% (inactive). Besides, the growth in [7] was 98.6% (inactive); in [8], 103% (inactive); in [9], 109% (inactive).

On to `CCOC(C)=N`, for which the growth was 110% (inactive) in [1]; 134% (inactive) in assay [2]; 105% (inactive) in [3]; 107% (inactive) in assay [4]; 107% (inactive) in [5]; 108% (inactive) in assay [6]. Also, the growth in assay [7] was 120% (inactive); in assay [8], 98.6% (inactive); in assay [9], 94.6% (inactive).

As to `OC(CC(c1ccccc1)c1cccc2ccccc12)(c1ccccc1)c1ccccc1` (centres undefined), the growth was 77.9% (inactive) and 74.5% (inactive) in [1]; 79.8% (inactive) and 54.9% (inactive) in [2]; 91.3% (inactive) and 84.9% (inactive) in assay [3]; 75.9% (inactive) and 82.7% (inactive) in assay [5]; 83.9% (inactive) and 93% (inactive) in [10]; 64.6% (inactive) and 57% (inactive) in assay [6]. Also, the growth in [7] is 73.4% (inactive) and 89.7% (inactive); in assay [8], 38.5% (inactive) and 83.4% (inactive); in [9] it was 77.3% (inactive) and 52.7% (inactive).

Regarding `COc1ccc(-n2[nH]c3c(cnc4ccccc43)c2=O)cc1`, the growth is 79.5% (inactive) and 111% (inactive) in [1]; 89% (inactive) in assay [2]; 85% (inactive) and 95% (inactive) in assay [3]; 90% (inactive) and 93.4% (inactive) in [5]; 68.3% (inactive) and 95.9% (inactive) in assay [6]; 93.7% (inactive) and 91.9% (inactive) in assay [7]. Besides, the growth in [8] was 101% (inactive); in [9] it was 108% (inactive) and 99.9% (inactive).

As for `CCOC(=O)c1ccncc1`, the growth in assay [1] was 106% (inactive); in assay [2], 104% (inactive); in assay [3], 98.9% (inactive); in [5], 99.4% (inactive); in assay [10], 119% (inactive); in [7] it was 86.8% (inactive). Further, the growth in [8] was 108% (inactive); in [9] it was 104% (inactive).

In the case of `O=C(c1ccncc1)c1c(Cc2ccccc2)ccc2ccccc12`, the growth was 69.7% (inactive) in assay [1]; 66.5% (inactive) in assay [2]; 90.6% (inactive) in assay [3]; 107% (inactive) in [5]; 93.8% (inactive) in [10]; 73.8% (inactive) in assay [6]. Besides, the growth in [7] is 104% (inactive); in assay [8] it was 103% (inactive); in [9], 94.6% (inactive).

Regarding `CC(=O)Oc1cc(C(C)C)c(OCCN(C)C)cc1C`, the growth is 116% (inactive) and 119% (inactive) in assay [1]; 107% (inactive) in assay [2]; 96.7% (inactive) and 97.6% (inactive) in [3]; 112% (inactive) and 121% (inactive) in assay [5]; 99.4% (inactive) in [10]; 91.9% (inactive) and 95.3% (inactive) in [6]. The growth in assay [7] is 98.3% (inactive) and 97.4% (inactive); in [8] it was 113% (inactive) and 99.6% (inactive); in assay [9] it was 117% (inactive) and 105% (inactive).

For `CCCCOC1NC(=O)NC(=O)C1(F)C(=O)OCC` (centres undefined), the growth in assay [1] is 97.8% (inactive) and 101% (inactive); in [2], 74.8% (inactive); in [3], 90.2% (inactive) and 59.9% (inactive); in assay [5], 65.5% (inactive) and 71.7% (inactive); in assay [10], 82% (inactive) and 67.4% (inactive); in assay [6], 45.3% (inactive) and 62.3% (inactive). Also, the growth in [7] was 78.9% (inactive) and 112% (inactive); in assay [8], 72.6% (inactive); in assay [9], 92% (inactive) and 65.2% (inactive).

In the case of `OCCS`, the growth in [1] was 108% (inactive); in assay [2], 98.8% (inactive); in assay [3] it was 107% (inactive); in [5], 84.7% (inactive); in assay [10], 111% (inactive); in [7], 66.4% (inactive). The growth was 100% (inactive) in assay [8] and 92.2% (inactive) in [9].

For `OC1CCCN(Cc2ccccc2)C1` (centres undefined), the growth was 115% (inactive) in assay [1]; 116% (inactive) in assay [2]; 98.5% (inactive) in assay [3]; 97.4% (inactive) in assay [5]; 106% (inactive) in [10]; 105% (inactive) in [6]. The growth in assay [7] is 96.2% (inactive); in [8] it was 98.4% (inactive); in assay [9], 92.5% (inactive).

As to `O=[N+]([O-])c1cccc(N=Cc2ccccc2)c1`, the growth is 104% (inactive) in [1]; 102% (inactive) in assay [2]; 104% (inactive) in assay [3]; 94.2% (inactive) in [5]; 102% (inactive) in [10]; 88.1% (inactive) in assay [6]. In addition, the growth is 110% (inactive) in [7], 95.7% (inactive) in [8] and 87.4% (inactive) in [9].

As to `COc1ccc(CCl)c(C)c1OC`, the growth in assay [1] was 104% (inactive); in [2] it was 104% (inactive); in [3] it was 98.2% (inactive); in assay [5], 102% (inactive); in assay [10], 110% (inactive); in assay [6], 101% (inactive). Besides, the growth in assay [7] is 89.5% (inactive); in assay [8], 97.3% (inactive); in [9], 104% (inactive).

Take `CCC(=O)Oc1ccc(OCc2ccccc2)cc1`: the growth in [1] was 123% (inactive); in assay [2] it was 97.2% (inactive) and 105% (inactive); in [3], 110% (inactive) and 81.6% (inactive); in [5], 92.1% (inactive); in assay [10] it was 18.4% (inactive) and 13.3% (inactive); in [6], 61.2% (inactive) and 3.23% (active). For the same compound, the growth in assay [7] is 120% (inactive) and 93.1% (inactive); in assay [8], 62.9% (inactive) and 63.6% (inactive); in assay [9] it was 74.4% (inactive) and 75.2% (inactive).

Turning to `O=C(/C=C/C=C/c1ccc2c(c1)OCO2)N1CCCCC1`, the growth in [1] is 128% (inactive) and 57.5% (inactive); in assay [2] it was 78.9% (inactive) and 95.9% (inactive); in assay [4], 88.8% (inactive) and 74.4% (inactive); in [5], 157% (inactive) and 175% (inactive); in assay [10], 106% (inactive); in assay [6], 92.6% (inactive) and 106% (inactive). Also, the growth is 92.7% (inactive) and 83.6% (inactive) in assay [7]; 109% (inactive) and 107% (inactive) in [8]; 98.3% (inactive) and 84% (inactive) in [9].

As to `COC1C(OC(N)=O)C(O)C(Oc2ccc3c(O)c(NC(=O)c4ccc(O)c(CC=C(C)C)c4)c(=O)oc3c2C)OC1(C)C` (centres undefined), the growth is 105% (inactive) and 111% (inactive) in assay [1]; 109% (inactive) in assay [2]; 107% (inactive) and 96.9% (inactive) in assay [4]; 115% (inactive) and 108% (inactive) in assay [5]; 23.8% (inactive) and 101% (inactive) in assay [10]; 85.9% (inactive) and 101% (inactive) in assay [6]. Also, the growth in assay [7] is 106% (inactive) and 70.8% (inactive); in assay [8], 90% (inactive) and 59.2% (inactive); in assay [9], 75.4% (inactive) and 93.5% (inactive).
